Inconclusive results are not listed. Entries that show only a call come without a potency. Values without a mark were called inactive. Activity calls are given as the source filed them. Calls come from the whole dose curve; as a rule, active = well fitted curve in the direction sought with a large enough effect; inconclusive = small, poorly fitted or top-dose-only effect, or another doubt; inactive = no such curve, though single readings can be large; an effect the other way counts as inactive or inconclusive.
Assays:
[1] = P-glycoprotein substrates identified in KB-3-1 adenocarcinoma cell line, qHTS therapeutic library screen (AID 1346986); note: nearly all actives have a fitted effect of over 60% in size
Procedure, shortened: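 Viability by CellTiter-Glo after 72 h compound exposure at 37 degree C, 5% CO2. Cytotoxic call: curve class -1.1 to -2.4, maximum response >50%, AC50 < 10 uM, compared across KB-3-1 and P-gp-overexpressing KB-8-5-11.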

[2] = P-glycoprotein substrates identified in KB-8-5-11 adenocarcinoma cell line, qHTS therapeutic library screen (AID 1346987); note: nearly all actives have a fitted effect of over 65% in size; for activity change, negative = cytotoxicity: series mostly up to about 44 µM
Procedure, shortened: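 Human cervical adenocarcinoma KB-8-5-11 cells, selected in colchicine to over-express P-gp and assayed without it, were exposed for 72 h to titrated compounds. An ATP-based luminescent viability signal gave AC50.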

CC1(C)CC[C@]2(C(=O)O[C@@H]3O[C@H](CO[C@@H]4O[C@H](CO)[C@@H](O)[C@H](O)[C@H]4O)[C@@H](O)[C@H](O[C@@H]4O[C@H](CO)[C@@H](O)[C@H](O)[C@H]4O)[C@H]3O)CC[C@]3(C)C(=CCC4[C@@]5(C)CC[C@H](O[C@@H]6OC[C@@H](O)[C@H](O)[C@H]6O)[C@@](C)(C(=O)O)C5CC[C@]43C)[C@@H]2C1 (some centres undefined)
outcome [1]: inactive [at 9.29 µM]
activity change, negative = cytotoxicity [2]: 2.51% [at 9.29 µM]

Cc1noc2c1-c1ccccc1C(c1ccc(Cl)cc1)=N[C@H]2CC(N)=O
Potency [1]: inactive
Potency [2]: inactive

Cc1onc(-c2c(Cl)cccc2Cl)c1CC(=O)NCc1ccc(OCC(F)(F)F)nc1
Potency [1]: inactive
Potency [2]: inactive

C[C@@]1(C(=O)O)CCC[C@@]2(C)C3=CC[C@H]4C[C@@]3(CC[C@H]12)CC4(O)CO (some centres undefined)
Potency [1]: inactive
Potency [2]: inactive

C=C1CCC2C(C)(C(=O)O)CCCC2(C)C1CC/C(C)=C\CO (centres undefined)
Potency [1]: inactive
Potency [2]: inactive

O=S(=O)(O)c1ccc(Nc2ncnc3c2ncn3[C@@H]2O[C@H](CO)[C@@H](O)[C@H]2O)cc1
Potency [1]: inactive
Potency [2]: inactive

COc1cc(CC2COC(c3ccc(OC4OC(CO)C(O)C(O)C4O)c(OC)c3)C2CO)ccc1O (centres undefined)
Potency [1]: inactive
Potency [2]: inactive

COc1cc(/C=C/C(=O)O[C@H]2[C@@H]3C=CO[C@@H](O[C@@H]4O[C@H](CO)[C@@H](O)[C@H](O)[C@H]4O)[C@@H]3[C@@]3(CO)O[C@@H]23)ccc1O
Potency [1]: inactive
Potency [2]: inactive

C[C@H]1CC[C@@]2(OC1)O[C@H]1CC3C4CC[C@H]5C[C@@H](O)CC[C@]5(C)C4CC(=O)[C@]3(C)[C@H]1[C@@H]2C (some centres undefined)
Potency [1]: inactive
Potency [2]: inactive

C/C=C(/C)C(=O)OC1CC(C)(C)CC2C3=CCC4C5(C)CCC(OC6OC(C)C(OC7OC(C(=O)O)C(O)C(OC8OC(CO)C(O)C(O)C8OC8OC(CO)C(O)C(O)C8O)C7O)C(O)C6O)C(C)(C)C5CCC4(C)C3(C)C(OC(=O)/C=C/C=C/C=C/CCC)C(OC(C)=O)C12CO (centres undefined)
outcome [1]: inactive [at 9.29 µM]
outcome [2]: inactive [at 9.29 µM]

COC(=O)C1=COC(O[C@@H]2O[C@H](COC(=O)/C=C/c3ccc(O)cc3)[C@@H](O)[C@H](O)[C@H]2O)C2C(CO)=CCC12 (some centres undefined)
Potency [1]: inactive
Potency [2]: inactive

CC1CCC2C(C)(C)[C@H](O)CC[C@]2(C)C12Cc1c(O)cc3c(c1O2)CN(C(CCC(=O)O)C(=O)O)C3=O (some centres undefined)
Potency [1]: inactive
Potency [2]: inactive

O=C(N[C@@H]1CC[C@@H](c2cccc(F)c2F)CN(CC(F)(F)F)C1=O)N1CCC(n2c(=O)[nH]c3ncccc32)CC1
Potency [1]: inactive
Potency [2]: inactive

COC(=O)C1=CO[C@@H](O[C@@H]2O[C@H](CO)[C@@H](O)[C@H](O)[C@H]2O)[C@@H]2C(CO)=CC[C@H]12
Potency [1]: inactive
Potency [2]: inactive

C/C=C/C=C/C(O)=C1/C(=O)[C@]2(C)C(=O)[C@@](C)(O)[C@H]1[C@H]([C@@]1(C)OC(=O)C(C)=C1O)[C@H]2C(=O)CC/C=C/C
Potency [1]: inactive
Potency [2]: inactive

CC(=O)OC1C(C)C2C(OC3OC(CO)C(O)C(O)C3O)OC=C(C(=O)O)C2C1OC(=O)c1ccccc1 (centres undefined)
Potency [1]: inactive
Potency [2]: inactive

C/C=C(\C)C(=O)OCC1OC(OCC2OC(OC3(CO)OC(CO)C(O)C3O)C(O)C(O)C2O)C(O)C(O)C1O (centres undefined)
Potency [1]: inactive
Potency [2]: inactive

CC1(C)C=Cc2c(ccc3c2N=C2C(C)(C)[C@@H]4C[C@]56CCCN5C(=O)[C@@]4(C[C@]23O)NC6=O)O1
Potency [1]: inactive
Potency [2]: inactive

CC1=C(CCC(C)O[C@@H]2O[C@H](CO)[C@@H](O)[C@H](O)[C@H]2O)C(C)(C)CC(O)C1 (some centres undefined)
Potency [2]: inactive

C[C@@H]1O[C@@H](O[C@@H]2\C=C/C=C\C=C/C=C\C[C@H](C)OC(=O)/C=C\[C@H]3O[C@@H]3C[C@H](O)C[C@]3(O)C[C@@H](O)[C@@H](C(=O)O)[C@H](C2)O3)[C@H](O)[C@H](N)[C@@H]1O
Potency [1]: inactive
Potency [2]: inactive
